The record followed here is PubChem BioAssay (Tox21).

Inconclusive results are not listed. Calls of active or inactive are those of the source. Unless noted, calls follow the shape of the dose curve; as a rule, active = well fitted curve in the direction sought with a large enough effect in the repeat runs; inconclusive = weak or mixed curves; inactive = no such curve, though single readings can be large; an effect the other way counts as inactive or inconclusive.

Assay [1] in a line: qHTS assay to identify small molecule antagonists of the estrogen related receptor (ERR) signaling pathway - cell viability counter screen (AID 1224818).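 Also: series mostly up to about 46 µM; viability measured after 17.5 h of compound exposure.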 In outline: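 Cytotoxicity check run alongside the ERR antagonist screen: cells exposed to test compounds 17.5 h at 37 C, viability taken as CellTiter-Fluor fluorescence intensity.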
Assay [2] in a line: qHTS assay to identify small molecule antagonists of the estrogen related receptor (ERR) signaling pathway (AID 1224819; also: nearly all actives have a fitted effect of over 50% in size; also: potency is read from the fitted curve at half-maximal effect). Put shortly:
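ERR reporter cells were plated at 2,000 cells/well and left 6 h at 37 C/5% CO2 before pin-tool transfer of compounds in DMSO. After 18 h at 37 C, One-Glo was added and luminescence was read 30 min later at room temperature.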

Assay [3] is described as follows: qHTS assay to identify small molecule agonists of the estrogen related receptor (ERR) signaling pathway (AID 1224820). Put shortly: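 Luminescence readout (One-Glo, 30 min RT) from NTP-supplied ERR cell line exposed to compounds for 18 h at 37 C. Cells seeded 2,000 per well and pre-incubated 6 h before pin-tool compound transfer.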
Assay [4] deals with estrogen-related receptor alpha (ERRalpha) with PGC-1alpha coactivator, human. Description: qHTS assay to identify small molecule antagonists of the estrogen related receptor signaling pathway with the pleiotropic PPARgamma coactivator (PGC) (AID 1224821; calls by dose curve; also: nearly all actives have a fitted effect of over 50% in size; also: potency is read from the fitted curve at half-maximal effect). Put shortly:
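PGC/ERR reporter cells; 6 h pre-incubation 37 C/5% CO2; pin-tool compound in DMSO, 18 h 37 C; One-Glo added, 30 min RT; luminescence read. qHTS antagonist mode.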
A general note: In qHTS, concentration-response curves come from the screen itself.

Assay [5] can be described thus: qHTS assay to identify small molecule antagonists of the estrogen related receptor signaling pathway with the pleiotropic PPARgamma coactivator (PGC) cell viability counter screen (AID 1224822;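 also: series mostly up to about 46 µM; viability read after 17.5 h compound exposure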). In outline:
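Viable cell signal (CellTiter-Fluor, 30 min, 37 C/5% CO2) was measured in PGC/ERR cells after a 17.5 h compound incubation.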

Assay [6] can be described thus: qHTS assay to identify small molecule agonists of the estrogen related receptor signaling pathway with the pleiotropic PPARgamma coactivator (PGC) (AID 1224823). In outline: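 Luminescence readout (One-Glo, 30 min RT) from PGC/ERR cell line treated 18 h at 37 C with pin-tool-delivered DMSO compound solutions; cells plated 6 h before dosing. Quantitative HTS format.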

`NC(=O)c1ccc2[nH]ccc2c1`: the Potency result in assay [1], in assay [2], in assay [3], in assay [4], in assay [5] and in assay [6] was “inactive” each time.
For the compound `CC(C)NC[C@H](O)c1ccc(O)c(O)c1`, the Potency result in assay [1], in assay [2], in assay [3], in assay [4] and in assay [6] was “inactive” each time.
Take `COc1ccccc1CN[C@@H]1CCCN[C@@H]1c1ccccc1`: the Potency entry in assay [1], in assay [2], in assay [3], in assay [4], in assay [5] and in assay [6] was “inactive” throughout.
On to `NCCCNCCCCNCCCN`, for which the Potency result in assay [1], in assay [2], in assay [3], in assay [4], in assay [5] and in assay [6] was “inactive” in each case.
Turning to `O=S(=O)(c1cccc2c(I)cccc12)N1CCCNCC1`, the Potency entry in assay [1], in assay [2], in assay [3], in assay [4], in assay [5] and in assay [6] was “inactive” in each case.
`NC1(C(=O)O)CCc2cc(C(=O)O)ccc21` (centres undefined): the Potency result in assay [1], in assay [2], in assay [3], in assay [4], in assay [5] and in assay [6] was “inactive” in each case.
In the case of `O=C(O)CNC(=O)C(CS)Cc1ccccc1` (centres undefined), the Potency entry in assay [1], in assay [2], in assay [3], in assay [4] and in assay [6] was “inactive” in each case.
On to `S=c1[nH]c(-c2ccccc2)cn1-c1ccccc1`, for which the Potency result in assay [1], in assay [2], in assay [3], in assay [4], in assay [5] and in assay [6] was “inactive” each time.
Regarding `CC(C)(C)NCC(O)COc1cccc2[nH]c(=O)[nH]c12` (centres undefined), the Potency entry in assay [1], in assay [2], in assay [3], in assay [4], in assay [5] and in assay [6] was “inactive” in each case.
Turning to `NC(N)=NC(N)=Nc1cccc(Cl)c1`, the Potency result in assay [1], in assay [2], in assay [3], in assay [4] and in assay [6] was “inactive” each time.
As to `Cn1c(=O)c2[nH]c(-c3ccc(S(=O)(=O)O)cc3)nc2n(C)c1=O`, the Potency entry in assay [1], in assay [2], in assay [3], in assay [5] and in assay [6] was “inactive” throughout.
As for `COc1ccc2c(c1)CCC1C2CC[C@@]2(C)C1CC[C@@H]2NCCCCCCN1C(=O)CCC1=O` (some centres undefined), the Potency result in assay [1], in assay [2] and in assay [4] was “inactive” in each case.
Consider `Oc1cc2c(cc1O)C(c1ccccc1)CNCC2` (centres undefined), for which the Potency result in assay [1], in assay [2], in assay [3] and in assay [6] was “inactive” in each case.
As for `NC[C@@H]1O[C@H](c2ccccc2)Cc2c1ccc(O)c2O`, the Potency entry in assay [1], in assay [2], in assay [3], in assay [4] and in assay [6] was “inactive” throughout.
Take `CCCCCCCCCCCCCCCCCCOC[C@H](COP(=O)([O-])OCC[N+](C)(C)C)OC`: the Potency entry in assay [1], in assay [2], in assay [3], in assay [4] and in assay [6] was “inactive” in each case.
As to `CC1CN(S(=O)(=O)c2cccc3cnccc23)CCN1` (centres undefined), the Potency entry in assay [1], in assay [2], in assay [3], in assay [5] and in assay [6] was “inactive” each time.
`Clc1ccc2c(N3CCN(CCCN4CCN(c5ccnc6cc(Cl)ccc56)CC4)CC3)ccnc2c1`: the Potency result in assay [1], in assay [2], in assay [3], in assay [5] and in assay [6] was “inactive” in each case.
As for `CN1CCN(c2nc3cc(C(F)(F)F)ccc3n3cccc23)CC1`, the Potency entry in assay [1], in assay [2], in assay [3], in assay [4] and in assay [6] was “inactive” throughout.
Regarding `CC(C)(NS(=O)(=O)c1ccc(Oc2ccc(F)cc2)cc1)C(=O)NO`, the Potency entry in assay [1], in assay [3], in assay [5] and in assay [6] was “inactive” each time. Moreover, the Potency in assay [2] is 2.46 µM (active).
Consider `C#C[C@]1(O)CC[C@H]2[C@@H]3CCC4=Cc5oncc5CC4(C)[C@H]3CCC21C` (some centres undefined), for which the Potency entry in assay [1], in assay [3] and in assay [6] was “inactive” each time. For the same compound, the Potency is 16.8 µM (active) in assay [2] and 19.6 µM (active) in assay [4].
In the case of `O=C1C(SCCO)=C(SCCO)C(=O)c2ccccc21`, the Potency entry in assay [1], in assay [3] and in assay [6] was “inactive” throughout. In addition, the Potency is 9.08 µM (active) in assay [2] and 18.8 µM (active) in assay [4].
Consider `Brc1c(Br)c(Br)c2[nH]cnc2c1Br`, for which the Potency entry in assay [1], in assay [3] and in assay [6] was “inactive” in each case. Also, the Potency in assay [2] is 19.6 µM (active); in assay [4], 6.94 µM (active).
As to `NCC1OC(OC2C(O)[C@@H](OC3C(O)C(N)CC(N)C3OC3OC(CO)C(O)C(O)C3N)O[C@@H]2CO)C(N)C(O)C1O` (some centres undefined), the Potency entry in assay [1], in assay [2], in assay [3], in assay [4] and in assay [6] was “inactive” each time.
As for `COc1cccc(C(=O)NCCN2CCN(c3ccc(Cl)cc3)CC2)c1`, the Potency result in assay [1], in assay [3], in assay [5] and in assay [6] was “inactive” each time. In addition, in assay [2], the Potency is 17.4 µM (active).
As to `N#C/C(=C\c1ccc(O)c(O)c1)C(=O)NCCCNC(=O)/C(C#N)=C/c1ccc(O)c(O)c1`, the Potency result in assay [1], in assay [2], in assay [3], in assay [4] and in assay [6] was “inactive” each time.
As for `NOCC(=O)O`, the Potency entry in assay [1], in assay [2], in assay [3], in assay [4] and in assay [6] was “inactive” in each case.
Turning to `Cc1cc(N)c2ccccc2[n+]1CCCCCCCCCC[n+]1c(C)cc(N)c2ccccc21`, the Potency result in assay [1], in assay [3], in assay [5] and in assay [6] was “inactive” in each case. Besides, the Potency in assay [2] is 0.722 µM (active).
Consider `O=C(O)C1=CC(=C(c2ccc(O)c(C(=O)O)c2)c2ccc(O)c(C(=O)O)c2)C=CC1=O`, for which the Potency entry in assay [1], in assay [2], in assay [3], in assay [5] and in assay [6] was “inactive” in each case.
As to `O=C(c1cc(O)c(O)c([N+](=O)[O-])c1)c1ccccc1F`, the Potency entry in assay [1], in assay [3] and in assay [6] was “inactive” in each case. Also, the Potency in assay [2] was 25.6 µM (active); in assay [4], 22.8 µM (active).
Turning to `Cn1ncc(S(=O)(=O)Cc2ccccc2)c(Br)c1=O`, the Potency entry in assay [1], in assay [2], in assay [3], in assay [4] and in assay [6] was “inactive” throughout.
For the compound `COc1cc(SC)ccc1C(=O)N1CCC(Cc2ccccc2)CC1`, the Potency result in assay [1], in assay [3], in assay [5] and in assay [6] was “inactive” in each case. Further, in assay [2], the Potency is 20.3 µM (active).
As to `O=C1NC(=O)/C(=C/c2ccc3nccnc3c2)S1`, the Potency entry in assay [1], in assay [2], in assay [3], in assay [5] and in assay [6] was “inactive” each time.
